# Assay results as given in PubChem BioAssay (NCI).
# This is part of a sample that, as a whole, favours compounds with a hit. Of some 79,000 tested, about 15% had one in any assay. A number with no mark means an inactive call. Active and inactive are the calls of the source. Rule as the data show it: active = growth inhibition above about 70%; inactive = the rest.
# Assays:
# [1] = NCI Yeast Anticancer Drug Screen. Data for the rad50 strain (AID 155);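 also: 0% = growth of vehicle-only cultures of the same strain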; settings: S. cerevisiae rad50 strain growth inhibition, stronger effect = higher value
# Outline: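 Readout: growth inhibition relative to vehicle-treated cultures. Compound exposure was carried out in a genetically defined yeast strain deficient in DNA damage repair.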
# [2] = NCI Yeast Anticancer Drug Screen. Data for the mec2-1 strain (AID 157); settings: S. cerevisiae mec2-1 strain, stronger effect = higher value
# Outline: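 Each compound was tested on mec2-1 yeast, a strain altered in DNA damage repair or cell cycle control. Growth inhibition is reported relative to vehicle.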
# [3] = NCI Yeast Anticancer Drug Screen. Data for the sgs1 mgt1 strain (AID 161);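 also: 0% = growth of cultures given vehicle only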; settings: S. cerevisiae sgs1 mgt1 strain, stronger effect = higher value
# Outline: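 Test agents were incubated with a DNA-repair-mutant yeast strain. Growth was then read and compared against vehicle-treated controls.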
# [4] = NCI Yeast Anticancer Drug Screen. Data for the cln2 rad14 strain (AID 165);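 also: 0% = growth equal to vehicle treated cultures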; settings: S. cerevisiae cln2 rad14 strain, stronger effect = higher value
# Outline: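 Test compounds were added to cln2 rad14 yeast cultures; inhibition of growth was then determined by comparison with vehicle treatment.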
# [5] = NCI Yeast Anticancer Drug Screen. Data for the bub3 strain (AID 167); settings: S. cerevisiae bub3 mutant strain, stronger effect = higher value
# Outline: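 Readout: yeast growth inhibition, expressed relative to vehicle-only wells. The test organism is a mutant strain from a panel with lesions in DNA repair or checkpoint genes.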
# [6] = NCI Yeast Anticancer Drug Screen. Data for the mlh1 rad18 strain (AID 175); settings: S. cerevisiae mlh1 rad18 strain growth inhibition, stronger effect = higher value
# Outline: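 Inhibition values reflect reduced growth of mutant yeast versus vehicle-treated controls following compound exposure; the mutations affect DNA damage repair.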
# [7] = at 5.0 µM (retest, dose inferred, filed as 0.5)
# [8] = at 50.0 µM (retest, dose inferred, filed as 5.0)
Compound,"growth inhibition [1, 7]","growth inhibition [1, 8]",growth inhibition ([1]; at 50.0 µM),"growth inhibition [2, 7]","growth inhibition [2, 8]",growth inhibition ([2]; at 50.0 µM),"growth inhibition [3, 7]","growth inhibition [3, 8]",growth inhibition ([3]; at 50.0 µM),"growth inhibition [4, 7]","growth inhibition [4, 8]",growth inhibition ([4]; at 50.0 µM),"growth inhibition [5, 7]","growth inhibition [5, 8]",growth inhibition ([5]; at 50.0 µM),"growth inhibition [6, 7]","growth inhibition [6, 8]",growth inhibition ([6]; at 50.0 µM)
O=CC(O)CN1CCCC1 (centres undefined),-2%,11%,49.6%,0%,14%,53.2%,2%,8%,87.7% (active),-4%,6%,96.8% (active),-4%,25%,12.7%,1%,16%,92.9% (active)
CC1=C(CO)C(=O)O[C@@H]([C@@H](C)[C@H]2CC[C@H]3[C@@H]4C[C@@H](O)C5=CC=CC(=O)[C@]5(C)[C@H]4CC[C@]23C)C1,-2%,41%,71.2% (active),-24%,49%,46%,-1%,-6%,85.8% (active),-1%,47%,55.2%,0%,40%,60.6%,-22%,36%,90.5% (active)
CCCc1cc2c(cc1CN(C#N)Cc1cc3c(cc1CCC)OCO3)OCO2,-4%,54%,95.3% (active),2%,84% (active),96.3% (active),1%,57%,93.2% (active),-2%,60%,95.8% (active),-4%,87% (active),97% (active),-1%,73% (active),95% (active)
COc1ccc(C2N(Cc3ccc(Cl)cc3)CCN2Cc2ccc(Cl)cc2)cc1,9%,70% (active),46.6%,9%,59%,32.2%,37%,89% (active),71.2% (active),21%,53%,69.2%,34%,91% (active),25.9%,25%,72% (active),50.5%
COc1cccc(/C=N/N(C)C)c1O,0%,29%,56%,-6%,-17%,9.05%,-2%,21%,-1.75%,0%,-8%,11.4%,12%,29%,1.4%,7%,28%,19.6%
C=C(CC)C[C@@H]1C[C@]2(C(=O)OC)c3[nH]c4ccccc4c3CCN2C1=O,-1%,94% (active),52.5%,0%,85% (active),26.9%,8%,98% (active),58.4%,15%,77% (active),62.5%,2%,18%,48.5%,0%,96% (active),82.5% (active)
CC1NC(=O)OC1(C)c1ccccc1 (centres undefined),3%,-3%,50.5%,-5%,-12%,9.2%,2%,2%,-7.5%,1%,-4%,-35.8%,10%,30%,12.1%,12%,1%,-20.6%
N#CC1=C(N)OC(c2ccccc2)=C(C#N)C1c1ccccc1 (centres undefined),90% (active),99% (active),99.2% (active),97% (active),100% (active),99.5% (active),96% (active),100% (active),99.3% (active),98% (active),99% (active),99.2% (active),98% (active),99% (active),99.5% (active),97% (active),99% (active),99.3% (active)
CCCCN(CCCC)/N=C\C1=C2NC(=O)/C(C)=C\C=C/C(OC)C(OC(N)=O)/C(C)=C/C(C)C(O)C(OC)CC(C)CC(=C(OC)C1=O)C2=O (centres undefined),2%,81% (active),54.4%,-2%,87% (active),48.4%,-4%,89% (active),47.9%,-8%,78% (active),47.6%,-3%,32%,44%,-2%,80% (active),60.5%
CC(C)OP(=O)(CCCCCCCCC/C=C/c1ccc2c(c1)OCCOCCOCCOCCO2)OC(C)C,20%,98% (active),97.8% (active),4%,99% (active),92.3% (active),-4%,98% (active),98.2% (active),7%,98% (active),97.3% (active),-11%,99% (active),98.3% (active),24%,99% (active),98.1% (active)
C=CS(=O)(=O)c1ccc2ccccc2c1,-100%,97% (active),99.5% (active),-22%,98% (active),99.4% (active),-20%,98% (active),99.2% (active),-34%,97% (active),98.7% (active),-35%,97% (active),98.8% (active),-93%,97% (active),99% (active)
Cc1ccc2nc(C[n+]3cccc4ccccc43)ccc2c1,96% (active),99% (active),88.8% (active),95% (active),100% (active),81.1% (active),88% (active),99% (active),99.4% (active),92% (active),98% (active),99% (active),96% (active),99% (active),99.7% (active),96% (active),99% (active),99.5% (active)
CN(C)c1ccc(C(O)(Cc2cccnc2)c2ccc(N(C)C)cc2)cc1,-3%,2%,39.2%,-4%,6%,36.8%,-2%,4%,53%,-1%,-4%,13.3%,-3%,1%,72% (active),-5%,8%,54.9%
